These results are taken from PubChem BioAssay (NCATS).

Records with an inconclusive call do not appear. Active and inactive are the calls of the source. Calls follow the shape of the dose curve; as a rule, active = well fitted curve in the direction sought with a large enough effect; inconclusive = small, poorly fitted or top-dose-only effect, or another doubt; inactive = no such curve, though single readings can be large; an effect the other way counts as inactive or inconclusive.

Assay [1] in a line: qHTS of pediatric cancer cell lines to identify multiple opportunities for drug repurposing: Primary screen for RD cells (AID 1347104). Also: nearly all actives have a fitted effect of over 55% in size. As to conditions: RD rhabdomyosarcoma viability, CellTiter-Glo luminescence, 48 h; series mostly up to 46 µM. Summed up:
(§1)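 Primary screen of approved and investigational compounds on cells in growth media at 37 degrees C, 5% CO2. MIPE set at 11-point and NPC set at 8-point dilutions; viability scored by ATP-based luminescence at 48 hours.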

A short description of assay [2]: qHTS of pediatric cancer cell lines to identify multiple opportunities for drug repurposing: Primary screen for MG 63 (6-TG R) cells (AID 1347105). Also: nearly all actives have a fitted effect of over 50% in size. As to conditions: MG 63 (6-TG R) viability, CellTiter-Glo, 48 h; series mostly up to 46 µM. In short, it runs like this: as §1
A general note: In qHTS, concentration-response curves come from the screen itself.

Assay [3] can be described thus: qHTS of pediatric cancer cell lines to identify multiple opportunities for drug repurposing: Primary screen for control Hh wild type fibroblast cells (AID 1347106).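 Also: a drop in luminescence marks cytotoxicity and a rise apparent proliferation; nearly all actives have a fitted effect of over 55% in size.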 The settings on record: Hh wild-type fibroblast viability, CellTiter-Glo luminescence, 48 h; series mostly up to 46 µM. Summed up:
(§2)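 Cells (500-1,000/well) in growth media were settled 5 h at 37 degrees C, then given compounds for 48 h. Viability was read as CellTiter-Glo luminescence. Primary runs used MIPE at 11 points (0.78 nM-46 µM) and NPC at 8 points (0.59 nM-46 µM); follow-ups used 11 points.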

Assay [4] is described as follows: qHTS of pediatric cancer cell lines to identify multiple opportunities for drug repurposing: Primary screen for Rh41 cells (AID 1347108).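 Also: luminescence drop marks cytotoxic hits; nearly all actives have a fitted effect of over 70% in size.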 As to conditions: Rh41 rhabdomyosarcoma viability, CellTiter-Glo luminescence, 48 h; series mostly up to 46 µM. In short, it runs like this:
as §1

A short description of assay [5]: qHTS of pediatric cancer cell lines to identify multiple opportunities for drug repurposing: Primary screen for Rh30 cells (AID 1347107). Also: nearly all actives have a fitted effect of over 75% in size. As to conditions: Rh30 rhabdomyosarcoma viability, CellTiter-Glo luminescence, 48 h; series mostly up to 46 µM. In short, it runs like this: as §2
The nature of assay [6]: qHTS of pediatric cancer cell lines to identify multiple opportunities for drug repurposing: Confirmatory screen for A673 cells (AID 1347110).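 Also: cells exposed to compound for 48 h before the viability read; nearly all actives have a fitted effect of over 65% in size.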 Also: potency is read from the fitted curve at half-maximal effect. As to conditions: A673 Ewing sarcoma cell viability; series mostly up to 45.9 µM. Summed up: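 Cells plated at 500-1,000/well were treated five hours later with multi-point dilutions up to 46 µM final. After two days, CellTiter-Glo was added and luminescence read.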

Assay [7] is described as follows: qHTS of pediatric cancer cell lines to identify multiple opportunities for drug repurposing: Confirmatory screen for LAN-5 cells (AID 1347113). Also: nearly all actives have a fitted effect of over 65% in size. As to conditions: LAN-5 neuroblastoma cell viability; series mostly up to 45.9 µM. In short, it runs like this:
as §2

Assay [8] is described as follows: qHTS of pediatric cancer cell lines to identify multiple opportunities for drug repurposing: Confirmatory screen for DAOY cells (AID 1347114). Also: nearly all actives have a fitted effect of over 65% in size. As to conditions: DAOY medulloblastoma cells viability, cytotoxicity qHTS; series mostly up to 45.9 µM. Summed up: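 Viability measured as metabolically active cells via CellTiter-Glo luminescence following 48 hours of compound exposure, 11-point dilutions in confirmatory testing. 500-1,000 cells/well plated 5 hours before dosing; controls were DMSO and 2.3 µM bortezomib.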

The nature of assay [9]: qHTS of pediatric cancer cell lines to identify multiple opportunities for drug repurposing: Confirmatory screen for NB-EBc1 cells (AID 1347115).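 Also: cells exposed to compound for 48 h before the viability read; nearly all actives have a fitted effect of over 45% in size.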 As to conditions: NB-EBc1 neuroblastoma cells, viability (cytotoxicity); series mostly up to 45.9 µM. Summed up:
as §2

Assay [10] can be described thus: qHTS of pediatric cancer cell lines to identify multiple opportunities for drug repurposing: Confirmatory screen for TC32 cells (AID 1347118).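 Also: cells exposed to compound for 48 h before the read; nearly all actives have a fitted effect of over 65% in size.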 The settings on record: TC32 Ewing sarcoma cells viability qHTS; series mostly up to 45.9 µM. Summed up: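 TC32 cells, 500-1,000/well in growth medium, compound-treated 48 h at 37 °C; viability from CellTiter-Glo luminescence. Primary screen: MIPE 11-point (0.78 nM–46 µM final), NPC 8-point (0.59 nM–46 µM final); confirmatory at 11-point dilutions.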

Assay [11] can be described thus: qHTS of pediatric cancer cell lines to identify multiple opportunities for drug repurposing: Confirmatory screen for control Hh wild type fibroblast cells (AID 1347121). Also: nearly all actives have a fitted effect of over 70% in size. As to conditions: viability qHTS; series mostly up to 45.9 µM. Summed up:
as §2

Assay [12] in a line: qHTS of pediatric cancer cell lines to identify multiple opportunities for drug repurposing: Confirmatory screen for U-2 OS cells (AID 1347122). Also: nearly all actives have a fitted effect of over 65% in size. As to conditions: U-2 OS osteosarcoma cell viability; series mostly up to 45.9 µM. Summed up: as §2
A short description of assay [13]: qHTS of pediatric cancer cell lines to identify multiple opportunities for drug repurposing: Confirmatory screen for Rh41 cells (AID 1347123).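 Also: 48 h compound exposure; nearly all actives have a fitted effect of over 60% in size.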 The settings on record: Rh41 rhabdomyosarcoma cells, viability/cytotoxicity qHTS; series mostly up to 45.9 µM. In short, it runs like this: as §2
The nature of assay [14]: qHTS of pediatric cancer cell lines to identify multiple opportunities for drug repurposing: Confirmatory screen for OHS-50 cells (AID 1347128).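 Also: compound exposure lasted 48 h at 37 degrees C; nearly all actives have a fitted effect of over 55% in size.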 As to conditions: OHS-50 osteosarcoma cells viability; series mostly up to 45.9 µM. Summed up: as §2
A short description of assay [15]: qHTS of pediatric cancer cell lines to identify multiple opportunities for drug repurposing: Confirmatory screen for NB1643 cells (AID 1347109). Also: nearly all actives have a fitted effect of over 45% in size. The settings on record: NB1643 neuroblastoma cell viability; series mostly up to 45.9 µM. Summed up: as §2
A short description of assay [16]: qHTS of pediatric cancer cell lines to identify multiple opportunities for drug repurposing: Confirmatory screen for BT-12 cells (AID 1347112). Also: nearly all actives have a fitted effect of over 55% in size. The settings on record: BT-12 rhabdoid tumor cells, viability; series mostly up to 45.9 µM. Summed up: as §2
Assay [17] in a line: qHTS of pediatric cancer cell lines to identify multiple opportunities for drug repurposing: Confirmatory screen for BT-37 cells (AID 1347117). Also: nearly all actives have a fitted effect of over 55% in size. The settings on record: BT-37 pediatric cancer cells, viability; series mostly up to 45.9 µM. In short, it runs like this: as §2
Assay [18] is described as follows: qHTS of pediatric cancer cell lines to identify multiple opportunities for drug repurposing: Confirmatory screen for MG 63 (6-TG R) cells (AID 1347119). Also: nearly all actives have a fitted effect of over 55% in size. As to conditions: MG-63 (6-TG resistant) osteosarcoma viability; series mostly up to 45.9 µM. In short, it runs like this: as §2
A short description of assay [19]: qHTS of pediatric cancer cell lines to identify multiple opportunities for drug repurposing: Confirmatory screen for RD cells (AID 1347124). As to conditions: RD rhabdomyosarcoma cell viability; series mostly up to 45.9 µM. Summed up:
as §2

Turning to `C/C(=C1\CCOC(=O)S1)N(C=O)Cc1cnc(C)nc1N`, the Potency result in assay [1], in assay [2], in assay [3] and in assay [4] was “inactive” each time.
As to `CC(Oc1c(Cl)cccc1Cl)C1=NCCN1` (stereo unspecified), the Potency result in assay [1], in assay [2], in [3] and in assay [4] was “inactive” throughout.
Consider `COc1cc(/C=C/C(N)=O)cc(OC)c1OC`, for which the Potency entry in assay [1], in assay [2], in assay [3], in assay [5], in assay [4] and in assay [6] was “inactive” each time. For the same compound, the Potency entry in assay [7], in assay [8], in [9], in [10], in [11] and in assay [12] was “inactive” each time. Moreover, the Potency result in [13] and in assay [14] was “inactive” each time.
For the compound `NC(=O)NS(=O)(=O)c1ccc(Cl)cc1`, the Potency entry in assay [1], in [2], in [3] and in assay [4] was “inactive” in each case.
Turning to `CCCCC(CC)CNC(=O)CC(C)OC(=O)CCC(=O)O` (stereo unspecified), the Potency entry in [1], in [2], in assay [3], in assay [4], in [15] and in [16] was “inactive” throughout. Moreover, the Potency result in assay [8], in assay [9], in [17], in assay [18], in assay [11] and in assay [12] was “inactive” throughout. The Potency entry in assay [13], in assay [19] and in assay [14] was “inactive” in each case. The Potency in assay [6] was 2.61 µM (active).
Turning to `CC(C)C(C)(C)C(C)(C)C(C)(C)S`, the Potency entry in assay [1], in assay [2], in [3] and in [4] was “inactive” throughout.
For the compound `CC(=O)Nc1ccc(S(=O)(=O)Nc2cc(C)on2)cc1`, the Potency result in assay [1], in assay [2], in [3] and in [4] was “inactive” each time.
`Cc1ccc2ccc(Cl)cc2n1`: the Potency entry in assay [1], in [2], in assay [3] and in [4] was “inactive” throughout.
Take `Cc1nc([N+](=O)[O-])cn1-c1ccc([N+](=O)[O-])cc1`: the Potency entry in assay [1], in assay [2], in assay [3] and in assay [4] was “inactive” in each case.
For `O=C(O)c1[nH]n(-c2ccc(S(=O)(=O)O)cc2)c(=O)c1N=Nc1ccc(S(=O)(=O)O)cc1`, the Potency result in assay [1], in assay [2], in assay [3] and in assay [4] was “inactive” each time.
Take `CN1Cc2cc(C(=O)N3CCC(C4CCNCC4)CC3)ccc2NC(CC(=O)O)C1=O` (stereo unspecified): the Potency entry in assay [1], in assay [2], in assay [3] and in [4] was “inactive” in each case.
